Screening data deposited in PubChem by National Center for Advancing Translational Sciences (NCATS).
Tb PYK inh: T. brucei pyruvate kinase inhibition; Q57TT1; TbPYK enzyme, Kinase-Glo Plus ATP luminescence, 45 min; Potency, µM (series often up to 76.8 µM), inactives show at the highest dose activity, negative = inhibition, usual class: inhibitors; 410,000 tested, 0.12% active; also: potency is read from the fitted curve at half-maximal effect; % is scaled to controls: 0 for no effect and ±100 for the full control effect; nearly all actives have a fitted effect of over 50% in size
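Readout: single end-point luminescence (Kinase-Glo Plus, 10 min). Reaction conditions were TbPYK/substrate plus 130 uM ADP, 45 min at RT, pH 7.2 TEA buffer. No-enzyme wells served as controls, and data were normalized before concentration-response fitting.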
LmPK inhibitor: LmPK (Leishmania mexicana) enzyme inhibition | Q27686 | Potency, µM (series often up to 57.5 µM), for inactives: top-dose activity change, negative = inhibition, usual class: inhibitors | 290,000 tested, 0.37% active | purified LmPK, Kinase-Glo ATP luminescence, 1 h | AID 1721; also: potency is read from the fitted curve at half-maximal effect; % is scaled to controls: 0 for no effect and ±100 for the full control effect
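ATP generated from ADP (0.1 mM) and PEP (0.5 mM) by 0.1 nM LmPK over 1 h at room temperature (pH 7.2 imidazole buffer) was detected by coupled luciferase luminescence. Values were normalized to uninhibited and no-enzyme wells.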
Giardia FBPA inh: blocks Giardia fructose-bisphosphate aldolase activity; purified Giardia FBPA; Potency, µM (doses to about 59.6 µM), for the others: top-dose activity, negative = inhibition, hits mostly inhibitors; 290,000 tested, 0.71% active; A8B2U2; AID 2451; also: potency is read from the fitted curve at half-maximal effect; % is scaled to controls: 0 for no effect and ±100 for the full control effect; nearly all actives have a fitted effect of over 55% in size
Target sequence (A8B2U2 whole entry, looked up): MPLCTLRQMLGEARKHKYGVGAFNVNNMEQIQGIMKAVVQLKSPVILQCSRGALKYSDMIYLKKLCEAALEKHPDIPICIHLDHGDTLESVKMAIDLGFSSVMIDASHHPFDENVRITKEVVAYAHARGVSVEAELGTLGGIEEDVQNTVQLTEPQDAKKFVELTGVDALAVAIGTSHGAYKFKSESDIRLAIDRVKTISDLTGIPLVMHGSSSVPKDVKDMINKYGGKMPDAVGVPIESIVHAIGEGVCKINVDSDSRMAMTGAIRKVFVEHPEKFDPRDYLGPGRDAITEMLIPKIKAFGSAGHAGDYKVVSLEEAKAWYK
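Giardia FBPA (40 nM reagent) was preincubated 10 min at RT with compound (up to 57.5 uM final), then substrate plus GAPDH/TPI/NAD/arsenate coupling system with diaphorase/resazurin was added; resorufin fluorescence (525/598 nm) was read after 20 min.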
Shiga inhibitor: blocks Shiga toxin action in Vero cells; 290,000 tested, 9.2% active; AID 2315; Vero cells, Shiga toxin protein synthesis inhibition reporter; inhibition, % at 38.7 µM; in the data active = inhibition mostly above about 28%, no sharp cut-off; inactive = mostly below about 43%; also: 0% is about no effect
RE007 growth inh: less growth of the S. pombe RE007 Vpr strain | S. pombe RE007 Vpr strain, BacTiter-Glo ATP luminescence, 24 h | 360,000 tested, 0.21% active | AID 651644 | Potency, µM (series often up to 92.2 µM), for inactives: at the highest dose activity change, negative = less growth, actives largely listed as inhibitors; active = well fitted falling curve with a large enough effect; inconclusive = small, poorly fitted or top-dose-only effect; inactive = no such curve, though single readings can be large or run the other way; also: potency is read from the fitted curve at half-maximal effect; % is scaled to controls: 0 for no effect and ±100 for the full control effect; nearly all actives have a fitted effect of over 50% in size
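Fission yeast RE007 carrying one integrated HIV-1 vpr copy, seeded at OD 0.01 in PMG+AL medium with 23 nL pinned compound. Grown 24 h at 30 degrees; viability read by BacTiter-Glo luminescence after 5 min.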
CHX counter: counter-screen for Shiga toxin inhibitors: cycloheximide protein synthesis inhibition; cell reporter, cycloheximide protein synthesis inhibition counterscreen; max response, %; 300,000 tested, 12% active; in the data active = max response mostly above about 13%, no sharp cut-off; inactive = mostly below about 14%; also: read at 38.3 µM for the half of the compounds with a filed dose; 0% is about no effect
An asterisk follows results filed as active; i = inactive; ? = inconclusive; nt = not tested or not shown; [ ] = remark or other dose. Shown is part of a subset that was picked to be rich in hits. Unless noted, calls follow the shape of the dose curve; as a rule, active = well fitted curve in the direction sought with a large enough effect; inconclusive = small, poorly fitted or top-dose-only effect, or another doubt; inactive = no such curve, though single readings can be large; an effect the other way counts as inactive or inconclusive.

SMILES	Tb PYK inh	LmPK inhibitor	Giardia FBPA inh	Shiga inhibitor	RE007 growth inh	CHX counter
NC(=O)NCCC1=CCCCC1	2.9%	2.9%	6.2%	-10.2	-8.0%	-3.5
CCC(=O)N1CCc2cc(S(=O)(=O)NC(C(=O)NCc3ccc(F)cc3)C(C)C)ccc21 (centres undefined)	-9.3%	-6.3%	0.5%	6.9	-15.3%	-5.2
CNC(=S)Nc1ccc(N2CCCC2)c(S(=O)(=O)Nc2ccc(OC)cc2)c1	3.0%	nt	nt	nt	-5.8%	nt
COc1cccc(/C=C/C(=O)Nc2ccc(N3CCOCC3)cc2)c1OC	-4.1%	-0.3%	-4.0%	51.2	6.3%	18.3*
COc1ccc(C(C#N)N2N=C(C)CC2c2ccccc2)cc1OC (centres undefined)	2.8%	2.9%	?	-10.9	-4.2%	-2.3
COC(=O)CNC(=O)COC(=O)/C=C/c1ccc2ccccc2n1	2.8%	-3.5%	-2.4%	32.1*	-12.7%	20.2*
COc1ccc(-c2noc(-c3ccccc3C(=O)NCc3ccco3)n2)cc1	-0.8%	-2.4%	3.0%	16.6	-2.1%	15.0*
CCOc1c(Br)cc(CNc2ccc3c(c2)OCCO3)cc1OC	-10.4%	10.9%	?	97.5*	-20.1%	48.8*
COC(c1ccccc1)c1nnc(CCC(=O)N(C)CCc2ccccc2)o1 (centres undefined)	-0.6%	-2.7%	0.4%	5.2	5.4%	7.7
O=C(Nc1ccc(Cl)cc1)c1ccc(Br)cc1F	4.3%	-8.5%	-12.4%	86.4*	-8.7%	43.5*
C[C@@H](c1ccccc1)N1C(=O)[C@H]2[C@H]3[C@H](O)[C@H](O)C/C(=N/NC(=O)OCc4ccccc4)[C@H]3CC[C@@H]2C1=O	nt	nt	4.3%[12.9 µM]	nt	nt	nt
CC1CCCC(C)N1C(=O)COc1ccc([N+](=O)[O-])cc1Cl (centres undefined)	1.1%	4.9%	3.2%	18.7	-3.2%	18.4
Clc1ccc2nc(CSc3nc4ccccc4o3)cn2c1	1.8%	-0.6%	-2.8%	129.3*	-3.7%	37.4*
O=C(Nc1cc(Cl)cc(Cl)c1)c1ccc(F)c(S(=O)(=O)N2CCN(c3ccccc3F)CC2)c1	-4.6%	nt	nt	nt	nt	nt
Cc1cc(C)cc(Oc2c(C(F)(F)F)oc3cc(OCC(=O)NC4CCCCC4)ccc3c2=O)c1	-3.9%	nt	nt	nt	nt	nt
CSc1ncccc1C(=O)Nc1nc2ccc(Oc3ccccc3)cc2s1	-2.5%	-23.1%	0.0%	55.6*	-4.2%	15.1*
Cc1cccc(-n2cc(-c3ccccc3)[nH]c2=S)c1	?	-13.0%	21.5%	23.4	19.9%	17.2
CCC(C)Nc1nc(-c2c[nH]c3ccccc23)cs1 (centres undefined)	-24.5%	3.5%	?	14.8	-3.4%	30.7*
COc1ccc(C2Nc3ccccc3NC3=C2C(=O)CC(C)(C)C3)cc1O (centres undefined)	?	0.6%	-10.9%	70.4*	-10.1%	24.3*
O=C(Nc1ccc2c(c1)nc1n2CCOC1)C1CCCCC1	-0.9%	-5.5%	-5.2%	80.9*	4.9%	28.9*
c1csc(Cn2nnnc2CN2CCN(c3nc4ccccc4s3)CC2)c1	-1.5%	-9.8%	5.3%	-12.8	6.4%	-2.2
Cc1ccc(NC(=S)NCc2cccs2)cc1	-0.1%	0.1%	-0.2%	8.6	5.0%	31.3*
CCc1nnc(NC(=O)CSc2nc3c(cc2C#N)CCCC3)s1	-1.5%	1.7%	0.0%	57.9*	2.6%	35.2*
CCn1cc(CNCc2cn(C)nc2-c2ccc(C3CCCCC3)cc2)cn1	2.1%	4.5%	4.1%	13.5	-23.2%	-2.6
Cc1ccc(OCC(=O)Nc2ccccc2F)cc1	-9.1%	nt	nt	nt	-24.1%	nt
SMILES	Tb PYK inh	LmPK inhibitor	Giardia FBPA inh	Shiga inhibitor	RE007 growth inh	CHX counter
CC(C)N=Cc1c(O)[nH]c2ccccc12	-1.9%	-1.6%	0.6%	-27.4	-4.6%	-1.2
CC(=O)Nc1ccc(NC(=O)C(C)Oc2ccccc2C(=O)NCc2ccccc2)cc1 (centres undefined)	0.0%	nt	nt	nt	0.8%	nt
O=C(NCc1ccncc1)c1cncc(Br)c1	-9.3%	-1.8%	4.1%	19.7	8.4%	0.3
COc1ccc(-c2cc(C(=O)Nc3ccc(O)cc3)c3ccccc3n2)cc1OC	-0.4%	3.5%	-26.7%	61.5*	3.2%	28.2*
Cc1ccc(C)c(C(=O)OCC(=O)Nc2cccc(S(=O)(=O)N3CCCCC3)c2)c1	-10.5%	nt	nt	nt	-8.6%	nt
CCOc1ccc(NC(=O)c2c(NC(=O)Cc3ccccc3)sc3c2CCCC3)cc1	4.1%	nt	nt	nt	nt	nt
